Test results taken from PubChem BioAssay.
Inconclusive results are not listed. Activity calls are given as the source filed them. Unless noted, how the calls were made is not given here.

How the values were obtained:
[1] = sensitizers of A549 cells to miR-34 induction, primary screen, imaging, A549 dox-inducible miR-34, nuclei and caspase counts (AID 1347080;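 active means compounds whose cell count with miR-34 switched on is under 0.7 times the count with it off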); conditions: A549 miR-34 inducible, Hoechst nuclei count, 48 h
[2] = phospholipid biosynthesis inhibitors in animal cells, primary screen, cell-based, LOPAC library, screen 4 (AID 1347384); conditions: phospholipid biosynthesis inhibition screen, at 10 µM
[3] = viability rescue of complex I mutant cybrids, primary screen, cell-based, galactose medium, ATP luminescence (AID 1645843;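 active means z-score of at least 1.8 in each of two replicates, scored against plate mean and spread of sample wells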;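 further: positive z means more ATP and so rescue of galactose-driven cybrid death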); conditions: complex I mutant cybrid cells, 72 h, stronger effect = higher value
[4] = circadian clock period modulators, cell-based, LOPAC library, luminescence reporter (AID 2774); conditions: circadian reporter cells, at 7 µM, actives lie on both sides;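 further: values are relative to mean of DMSO wells on each plate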
[5] = system: Hepatitis C virus NS3 helicase; experiment: HCV NS3 helicase inhibitors, primary screen, biochemical, fluorescence polarization, LOPAC1280 library (AID 687035; in the data active means inhibition above about 37%); conditions: Purified HCV NS3 helicase, Cy5-dT15 ssDNA binding fluorescence polarization; stronger effect = higher value; concentration not given here
[6] = Cy5 fluorescence quenching or enhancement artefacts, artefact control for HCV NS3 helicase inhibitor project, biochemical, LOPAC1280 (AID 687037); conditions: Cy5-DNA-NS3h complex fluorescence interference counterscreen
[7] = target: ATP-dependent translocase ABCB1 (Homo sapiens) (UniProt P08183); experiment: MDR1 (ABCB1) efflux transporter inhibition, cell-based (AID 377; in the data active means fluorescence slope change above about 50%); conditions: MDR1-expressing cells, fluorescent substrate accumulation slope; stronger effect = higher value; concentration not given here
Sequence of ATP-dependent translocase ABCB1 (Homo sapiens) (P08183 whole entry, looked up): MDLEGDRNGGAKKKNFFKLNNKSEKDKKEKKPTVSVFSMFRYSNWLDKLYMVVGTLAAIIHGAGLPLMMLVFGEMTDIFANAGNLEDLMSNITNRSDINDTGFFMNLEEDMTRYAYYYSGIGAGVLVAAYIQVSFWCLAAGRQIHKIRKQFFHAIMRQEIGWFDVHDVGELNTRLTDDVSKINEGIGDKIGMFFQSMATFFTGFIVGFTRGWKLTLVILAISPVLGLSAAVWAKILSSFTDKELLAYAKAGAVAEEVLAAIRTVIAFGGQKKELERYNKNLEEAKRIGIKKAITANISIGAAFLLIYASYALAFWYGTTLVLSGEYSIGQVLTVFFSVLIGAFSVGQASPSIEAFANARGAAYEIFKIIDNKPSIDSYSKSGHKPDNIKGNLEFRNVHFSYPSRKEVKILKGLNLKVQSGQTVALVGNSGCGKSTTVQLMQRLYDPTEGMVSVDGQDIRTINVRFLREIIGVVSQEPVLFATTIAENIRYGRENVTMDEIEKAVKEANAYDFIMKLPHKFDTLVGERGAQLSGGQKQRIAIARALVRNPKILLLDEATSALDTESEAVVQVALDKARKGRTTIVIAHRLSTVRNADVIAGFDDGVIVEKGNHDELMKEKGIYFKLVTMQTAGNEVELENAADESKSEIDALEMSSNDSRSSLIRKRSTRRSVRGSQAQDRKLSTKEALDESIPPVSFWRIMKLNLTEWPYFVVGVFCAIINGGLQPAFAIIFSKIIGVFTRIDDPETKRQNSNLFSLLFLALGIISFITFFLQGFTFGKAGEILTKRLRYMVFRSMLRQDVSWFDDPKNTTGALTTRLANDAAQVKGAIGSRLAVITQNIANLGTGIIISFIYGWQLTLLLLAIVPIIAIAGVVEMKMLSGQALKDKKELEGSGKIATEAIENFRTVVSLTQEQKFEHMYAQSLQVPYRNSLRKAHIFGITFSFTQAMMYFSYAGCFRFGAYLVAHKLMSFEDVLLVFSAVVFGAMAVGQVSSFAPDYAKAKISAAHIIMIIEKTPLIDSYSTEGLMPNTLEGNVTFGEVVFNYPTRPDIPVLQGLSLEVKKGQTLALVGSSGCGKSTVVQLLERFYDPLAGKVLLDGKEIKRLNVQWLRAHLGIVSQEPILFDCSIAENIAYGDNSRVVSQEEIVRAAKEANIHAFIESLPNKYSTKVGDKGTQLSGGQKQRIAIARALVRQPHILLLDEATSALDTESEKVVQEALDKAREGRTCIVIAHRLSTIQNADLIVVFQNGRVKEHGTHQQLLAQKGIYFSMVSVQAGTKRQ

[8] = liver-stage malaria parasite growth inhibition, primary screen, cell-based, HepG2, luciferase luminescence, HepG2 viability (AID 624349; in the data active means parasite load remaining mostly below about 12%, no sharp cut-off; inactive means mostly above about 10%;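 further: 100% = mean of DMSO negative control wells on the same plate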); conditions: P. berghei liver stage in HepG2, luciferase luminescence, concentration not given here; parasite load remaining: stronger effect = lower value; viability: measured here: HepG2 viability without parasites
[9] = stronger effect = lower value, cell number ratio, induced over uninduced
[10] = measured here: relative caspase fold change +Dox/-Dox
[11] = measured here: total cells with miR-34 induction, stronger effect = lower value
[12] = measured here: total cells without miR-34 induction

Row | SMILES | fold change [1, 9] | fold change [1, 10] | cell count [1, 11] | cell count [1, 12] | outcome [2] | z-score [3] | period change [4] | inhibition [5] | fluorescence ratio (interference) [6] | fluorescence slope change [7] | parasite load remaining [8] | viability [8]
1 | COCCOc1cc2nc[nH]c(=O)c2cc1OCCOC | 1.02 (inactive) | 1.39 | 10200 | 10100 | inactive | 1.01 (inactive) |  |  |  |  |  | 
2 | CCCCCCCCCCCCCCSCC(=O)O | 0.985 (inactive) | 1.37 | 9840 | 9990 | inactive | -0.24 (inactive) | -0.08 h (inactive) | -2% (inactive) | 1 (inactive) |  |  | 
3 | COc1cccc(C(=O)NCCN2CCN(c3ccc(Cl)cc3)CC2)c1 | 1.02 (inactive) | 1.92 | 9900 | 9720 | inactive | -0.845 (inactive) | -0.035 h (inactive) | 0% (inactive) | 1 (inactive) |  |  | 
4 | O=C(O)/C=C/c1cnc[nH]1 | 1.01 (inactive) | 2.13 | 10700 | 10600 | inactive | 0.495 (inactive) | -0.135 h (inactive) | -2% (inactive) | 1 (inactive) |  |  | 
5 | CC(=O)/C(C)=N/O | 0.97 (inactive) | 2.72 | 9060 | 9340 | inactive | 0.485 (inactive) | 0.15 h (inactive) |  |  |  |  | 
6 | OC[C@H]1O[C@@H](n2cnc3c(NC4CCCCC4)ncnc32)[C@H](O)[C@@H]1O | 0.959 (inactive) | 1.25 | 9650 | 10100 | inactive | 0.865 (inactive) | 0.08 h (inactive) | -1% (inactive) | 1 (inactive) |  |  | 
7 | NCC1OC(O[C@@H]2[C@H](O)C(OC3C(O)C(N)CC(N)C3OC3OC(CO)C(O)C(O)C3N)O[C@@H]2CO)C(N)C(O)C1O (stereo partly drawn) | 0.998 (inactive) | 1.38 | 9490 | 9510 | inactive | 0.61 (inactive) | 0.005 h (inactive) | 0% (inactive) | 1 (inactive) | 14.4% (inactive) |  | 
8 | COc1cc(OC)c(/C=C2/C(=O)Nc3ccccc32)c(OC)c1 | 1.2 (inactive) | 0.628 | 2100 | 1750 | inactive | -1.29 (inactive) | -0.54 h (inactive) | -1% (inactive) | 1 (inactive) |  | 35.9% (inactive) | 78.8%
9 | Oc1ccccc1O | 1.03 (inactive) | 1.8 | 7780 | 7580 | inactive | -1.42 (inactive) | -0.735 h (inactive) | -1% (inactive) | 1 (inactive) |  |  | 
10 | O=c1[nH]c(=O)c2nc3ccccc3nc2[nH]1 | 1.04 (inactive) | 1.29 | 8690 | 8380 | inactive | 0.695 (inactive) | -0.07 h (inactive) | -1% (inactive) | 1 (inactive) |  |  | 
11 | COc1ccccc1N1CCN(CCCNc2c(C)c(=O)n(C)c(=O)n2C)CC1 | 0.886 (inactive) | 2.76 | 8920 | 10100 | inactive | 0.025 (inactive) | -0.1 h (inactive) | -5% (inactive) | 1 (inactive) |  |  | 
12 | NC(CCCP(=O)(O)O)C(=O)O (stereo not drawn) | 1.08 (inactive) | 1.92 | 10400 | 9550 | inactive | 0.21 (inactive) | 0.105 h (inactive) | -3% (inactive) | 1 (inactive) |  |  | 
13 | CC(=O)[C@H]1CCC2C3CC=C4C[C@@H](OS(=O)(=O)O)CC[C@]4(C)C3CC[C@@]21C (stereo partly drawn) | 0.987 (inactive) | 1.53 | 10100 | 10300 | inactive | 2.2 (active) | 0.02 h (inactive) | 1% (inactive) | 1 (inactive) |  |  | 
14 | COCCOc1cc2ncnc(Cl)c2cc1OCCOC | 1.03 (inactive) | 1.13 | 9200 | 8960 | inactive | -0.675 (inactive) |  |  |  |  |  | 
15 | NCCCCCCCCCCN | 0.948 (inactive) | 1.23 | 10300 | 10900 | inactive | -0.23 (inactive) | 0 h (inactive) | 2% (inactive) | 1 (inactive) |  |  | 
16 | O=C(CCSCc1ccco1)NNC(=O)N1Cc2ccccc2Oc2ccc(Cl)cc21 | 0.969 (inactive) | 0.669 | 7850 | 8100 | inactive | 1.58 (inactive) |  |  |  |  |  | 
17 | COc1ccccc1CN[C@@H]1CCCN[C@@H]1c1ccccc1 | 0.967 (inactive) | 1.32 | 9540 | 9860 | inactive | -0.42 (inactive) |  |  |  |  |  | 
18 | Fc1ccc2[nH]c(CN3CCN(c4ccccn4)CC3)cc2c1 | 0.975 (inactive) | 1.18 | 8710 | 8930 | inactive | -1.13 (inactive) |  |  |  |  |  | 
19 | N#CC(C#N)=C(N)/C(C#N)=C/c1ccc(O)cc1 | 0.894 (inactive) | 1.36 | 8590 | 9610 | inactive | 0.29 (inactive) | -0.025 h (inactive) | -2% (inactive) | 1 (inactive) |  | 31.2% (inactive) | 70.9%
20 | O=Nc1ccc2oc(=O)ccc2c1 | 1.06 (inactive) | 0.992 | 10200 | 9600 | inactive | -1.25 (inactive) | -0.05 h (inactive) | -2% (inactive) | 1 (inactive) |  |  | 
